Data taken from PubChem BioAssay (Tox21).
Results filed as inconclusive are left out. Active and inactive are the calls of the source. Calls come from the whole dose curve.

molecular target: Acetylcholinesterase (Homo sapiens) (UniProt P22303); assay: Acetylcholinesterase (AChE) small molecule antagonists: fluorescence cell-based qHTS assay (AID 1347398); conditions: SH-SY5Y cells; Potency: AChE activity; outcome: AChE activity; series mostly up to 115 µM; activity change, negative = inhibition: at the top concentration; note: nearly all actives have a fitted effect of over 50% in size
Summary of the method: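 Fluorimetric cell-based assay: intact SH-SY5Y cells, 30 min compound preincubation at 37 C, acetylthiocholine substrate with thiol probe Thiolite Green, 40 min RT development, fluorescence 490/520 nm.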
% is set by controls: 0 for no effect and ±100 for the full control effect; potency is the fitted concentration of half-maximal effect.

Acetylcholinesterase (Homo sapiens), sequence (P22303 whole entry, looked up): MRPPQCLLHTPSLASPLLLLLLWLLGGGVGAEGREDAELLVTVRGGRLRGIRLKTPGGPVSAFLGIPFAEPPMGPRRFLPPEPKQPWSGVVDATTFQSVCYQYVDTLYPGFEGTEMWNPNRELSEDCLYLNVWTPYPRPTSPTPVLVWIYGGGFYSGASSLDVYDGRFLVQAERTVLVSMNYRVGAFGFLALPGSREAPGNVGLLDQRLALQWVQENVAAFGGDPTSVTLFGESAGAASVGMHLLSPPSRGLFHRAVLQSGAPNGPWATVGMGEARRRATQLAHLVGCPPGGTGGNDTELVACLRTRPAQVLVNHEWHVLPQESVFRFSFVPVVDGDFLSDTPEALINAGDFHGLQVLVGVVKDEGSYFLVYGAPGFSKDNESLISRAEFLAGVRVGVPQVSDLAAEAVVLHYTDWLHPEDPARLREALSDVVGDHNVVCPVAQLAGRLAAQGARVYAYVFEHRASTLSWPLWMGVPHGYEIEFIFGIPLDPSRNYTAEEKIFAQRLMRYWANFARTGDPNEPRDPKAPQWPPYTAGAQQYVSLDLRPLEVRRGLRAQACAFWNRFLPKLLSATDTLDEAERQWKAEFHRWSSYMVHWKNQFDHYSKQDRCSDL

SMILES	Potency	activity change, negative = inhibition
CCCNC(=O)NS(=O)(=O)c1ccc(Cl)cc1	inactive	–
CC(C)=CCCC(C)CCO (stereo not given)	inactive	–
CNS(=O)(=O)Cc1ccc2[nH]cc(CCN(C)C)c2c1	–	-5.52% [at 53.7 µM] (inactive)
CC(=O)O[C@H](CC(=O)[O-])C[N+](C)(C)C	–	6.73% (inactive)
CCCOCCO	inactive	–
O=c1c2ccccc2oc2ccccc12	–	-7.86% (inactive)
CC(CN)CCCN (stereo not given)	–	-16.9% (inactive)
COC(=O)c1ccccc1	inactive	–
O=C(O)CCCCCCC(=O)O	–	0.76% (inactive)
CCCCCC=O	inactive	–
CC(CCC(=O)O)(c1ccc(O)cc1)c1ccc(O)cc1	inactive	–
CN1CN(C)CN(C)C1	–	2.39% (inactive)
CSCC[C@H](NC(=O)[C@H](Cc1c[nH]c2ccccc12)NC(=O)CCNC(=O)OC(C)(C)C)C(=O)N[C@@H](CC(=O)O)C(=O)N[C@@H](Cc1ccccc1)C(N)=O	–	10.1% [at 53.7 µM] (inactive)
O=c1[nH]c2ccccc2n1CCCN1CCN(C(c2ccccc2)c2ccccc2)CC1	–	-13.3% [at 53.7 µM] (inactive)
CN(C)c1ccc(Cc2ccc(N(C)C)cc2)cc1	inactive	–
COc1c(Cl)c(Cl)c(Cl)c(Cl)c1Cl	inactive	–
CCCc1ncc(C(=O)O)s1	–	7.02% [at 53.7 µM] (inactive)
CC1(C)CC(N=C=O)CC(C)(CN=C=O)C1 (stereo not given)	inactive	–
CCC(CO)(CO)CO	–	3.39% (inactive)
C/C=C/C=N/NC(=O)c1ccncc1	–	-21.6% [at 53.7 µM] (inactive)

SMILES	Potency	activity change, negative = inhibition
CC/C=C(\C)C=O	–	4.82% (inactive)
CC(C)OC(=O)C(C(=O)OC(C)C)=C1SC=CS1	–	-7.2% [at 53.7 µM] (inactive)
CC(O)COc1ccccc1 (stereo not given)	inactive	–
NCCCC[C@H](N[C@@H](CCc1ccccc1)C(=O)O)C(=O)N1CCC[C@H]1C(=O)O	–	4.71% [at 53.7 µM] (inactive)
CC1(O)CSC(C)(O)CS1 (stereo not given)	–	18.5% (inactive)
Cc1ccc(C(=O)O)cc1[N+](=O)[O-]	–	5.69% (inactive)
CCOCC(O)COc1ccc(NC(=O)CC[S+](C)C)cc1 (stereo not given)	–	-14.8% [at 53.7 µM] (inactive)
O=[N+]([O-])c1ccccc1Nc1ccccc1	–	-23.7% (inactive)
CC(=O)Oc1ccccc1C(=O)O	inactive	–
COCCOC(=O)C1=C(C)NC(C)=C(C(=O)OC(C)C)C1c1cccc([N+](=O)[O-])c1 (stereo not given)	–	0.488% [at 53.7 µM] (inactive)
CN1CCN(CCCN2c3ccccc3Sc3ccc(Cl)cc32)CC1	–	-20.4% [at 53.7 µM] (inactive)
O=C(O)CC(C(=O)O)S(=O)(=O)O (stereo not given)	–	2.74% (inactive)
NC(=O)OCC(COC(N)=O)c1ccccc1	inactive	–
CC/C(=C(\c1ccc(O)cc1)c1ccc(OCCN(C)C)cc1)c1ccccc1	40 µM (active)	–
O=C(O)c1ccc[n+]([O-])c1	–	1.64% [at 53.7 µM] (inactive)
C[C@]12CC[C@@H]3c4ccc(O)cc4CC[C@H]3[C@@H]1CC[C@@H]2O	inactive	–
Cc1cc(NC(=O)C2=C(O)c3ccccc3S(=O)(=O)N2C)no1	–	1.52% [at 53.7 µM] (inactive)
O=C(O)c1[nH]n(-c2ccc(S(=O)(=O)O)cc2)c(=O)c1N=Nc1ccc(S(=O)(=O)O)cc1	inactive	–
Cc1ccsc1C(=CCCN1CCC[C@@H](C(=O)O)C1)c1sccc1C	–	-8.43% [at 53.7 µM] (inactive)
NC[C@H]1O[C@H](O[C@H]2[C@H](O)[C@@H](O[C@H]3O[C@H](CO)[C@@H](O)[C@H](N)[C@H]3O)[C@H](N)C[C@@H]2N)[C@H](N)[C@@H](O)[C@@H]1O	–	4.18% [at 23.8 µM] (inactive)
